# Sampled rows, rich in hits. Any-hit rate of the full collection: about 7%.
# USP30 block – inhibitors of human USP30 deubiquitinase | Q70CQ3 | purified USP30, Ub-rhodamine cleavage fluorescence | inhibition, % at 25 µM | actives 5.3% (n = 47,000) | AID 1645860
# USP28 block – inhibitors of human USP28 deubiquitinase; inhibition, % at 25 µM; purified USP28, Ub-rhodamine cleavage fluorescence, 30 min; actives 3% (n = 47,000)
# * = called active by the depositor. Cut-off read from the data, not from the text of the source: active = inhibition above about 30%; inactive = the rest.
SMILES,USP30 block,USP28 block
Cc1cc(-c2ccc(S(=O)(=O)NCc3ccccc3C)s2)on1,37*,19
Cc1nn(-c2nc3ccccc3o2)c2c1C(c1cccc(F)c1F)CC(=O)N2 (stereo not given),32*,16
O=C(CN1C(=O)C2CCCN2C(=O)c2ccc(F)cc21)N1CCCCC1 (stereo not given),12,5
CC(C)Nc1nc2c(cc1C(=O)NCC1CC1)CCN(Cc1cnn(C)c1)CC2,-27,-13
Cc1occc1-c1nnc(SC(C)C(=O)Nc2ccccc2)o1 (stereo not given),0,0
Cc1cncc(C2CCN(C(=O)c3n[nH]c4ccccc34)CC2)n1,-16,1
Cc1c(C)n(-c2cccnc2)c2ncnc(NCc3ccncc3)c12,0,-3
COc1cccc(NC(=O)Nc2ccc(NC(C)=O)cc2)c1,-3,51*
CCC(CC)NC(=O)c1nnn(-c2cccc3c2CCN(C2CCOCC2)C3)c1C,-62,-21
Cc1cccc(Nc2nccnc2C2CCCN2C(=O)c2cn(C)cn2)n1 (stereo not given),8,-3
O=C(N[C@@H]1CC[C@H]2C[C@@H]1[C@@H](O)CO2)C(c1ccccc1)c1ccccc1,-6,-11
Cc1nc(N2CCN(C)CC2)cc(N2CCN(S(=O)(=O)c3ccccc3)CC2)n1,-76,-24
COc1ccc(CC(=O)Nc2cc(N3CCCS3(=O)=O)ccc2C)cc1,25,12
COc1cccc(NC(=O)N2CCN(c3ncccc3C(F)(F)F)CC2)c1,11,42*
CC(C)c1ccc(NC(=O)c2c(-c3ccccc3)nnc3ccccc23)cc1,24,4
COc1cc(S(=O)(=O)N2CCC(c3nc4c(nnn4Cc4ccc(F)cc4)c(=O)[nH]3)CC2)ccc1-n1cnnn1,47*,25
O=C(/C=C/c1ccccc1)Nc1c2c(nc3c1CCC3)CCCC2,40*,11
Cc1cc(F)ccc1NS(=O)(=O)c1c[nH]c2ccc([N+](=O)[O-])cc12,42*,8
CN1CCc2nc(C3CCCN(C(=O)C(C)(C)C)C3)[nH]c(=O)c2C1 (stereo not given),9,9
Cc1ccc2nc([C@H]3CCN(Cc4ccc(C(=O)O)cc4)C3)[nH]c2c1,2,6
COc1cnc(-c2ccccn2)nc1Sc1ccc(C)cc1,60*,19
O=C(c1cccc([N+](=O)[O-])c1)[C@H]1[C@]2(C(=O)Nc3ccccc32)[C@@H]2CCCN2[C@@]12C(=O)Nc1ccccc12,18,35*
Cc1ccc(C(CNC(=O)COc2ccc3ccccc3c2)N2CCN(C)CC2)cc1 (stereo not given),10,2
CCc1cccc(N2C(C)=NS(=O)(=O)c3cccnc32)c1,-6,3
Cc1ccc(S(=O)(=O)N2CCC3(CC2)CC3c2nc(-c3cccnc3)no2)cc1F (stereo not given),-1,-13
SMILES,USP30 block,USP28 block
Cc1nc(Nc2ccc(NC(=O)c3ccccc3F)cc2)cc(N(C)C)n1,1,14
CN(C)CCCN(C(=O)c1cc2ccccc2oc1=O)c1nc2ccc(F)cc2s1,79*,44*
NCCC(=O)N1CCC2(CC1)OC(=O)N(Cc1ccccc1)c1ccccc12,-4,13
COc1cc(C#N)ccc1OCC(=O)N1c2ccccc2SCC1c1ccccc1 (stereo not given),3,-1
Cc1cc(C)c2sc(N(CCN(C)C)C(=O)CS(=O)(=O)c3ccccc3)nc2c1,7,4
Cc1ccc(NC(=O)Cc2noc(-c3ccccc3F)n2)cc1C,-136,-45
O=C(Cn1cnc2c(cnn2CCO)c1=O)NCc1ccc(F)cc1,-4,-12
CC1=C(C(=O)OCc2ccc3c(c2)OCO3)C(c2ccccc2C)CC(=O)N1 (stereo not given),28,15
CCCc1cc(C2CCCN2C(=O)Nc2cccc(C)c2)no1 (stereo not given),11,-4
CN1CCN(C(CNS(=O)(=O)c2ccc3c(c2)OCCO3)c2ccc(F)cc2)CC1 (stereo not given),0,-16
Cc1noc(-c2ccc(SCC(=O)Nc3ccccc3C)nc2)n1,-68,-4
CNC(=O)CN1CCCC2(C/C=C/COc3ccccc3C(=O)NCCNC2=O)C1 (stereo not given),15,3
Cn1c(=O)n([C@@H](Cc2ccccc2)C(=O)NCc2ccc(F)cc2)c(=O)c2ccccc21,46*,26
Cc1cccc(C(=O)N2CCN(C3CCCCC3)CC2)c1,22,18
Cc1ncccc1C(=O)N[C@@H]1C[C@@H](Oc2cccc(F)c2)[C@H](O)[C@H]1N(C)C,30,14
O=C(NC1CCCCCC1)c1cccn1Cc1noc(C2CC2)n1,6,-6
CCc1cc(=O)n(CC(=O)NCc2ccc(C)cc2)c(N2CCOCC2)n1,9,1
Cc1cc(CN2CC[C@@H]3OC[C@H](C(=O)NCC4CC4)C[C@@H]3C2)oc1C,-1,-3
Cc1cnc(-c2nccnc2C2CCCN(c3ccccn3)C2)[nH]1 (stereo not given),4,0

# Screening results as filed in PubChem BioAssay.
